In the library only some 1.7% were active in any assay of this set; here they are far more common.
RXFP1 antag = blocks the human relaxin receptor RXFP1; HEK293-RXFP1, relaxin-stimulated cAMP HTRF, 30 min; active compounds read low; AID 1259400; Q9HBX9; hit rate 0.59% among 350,000; activity change, negative = inhibition, % at 57.5 µM;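 active means activity change of -60% or lower, but not beyond a set lower limit; inconclusive means change between -60% and -40%, or beyond the set limit; inactive means change above -40%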
Target sequence (Q9HBX9 whole entry, looked up): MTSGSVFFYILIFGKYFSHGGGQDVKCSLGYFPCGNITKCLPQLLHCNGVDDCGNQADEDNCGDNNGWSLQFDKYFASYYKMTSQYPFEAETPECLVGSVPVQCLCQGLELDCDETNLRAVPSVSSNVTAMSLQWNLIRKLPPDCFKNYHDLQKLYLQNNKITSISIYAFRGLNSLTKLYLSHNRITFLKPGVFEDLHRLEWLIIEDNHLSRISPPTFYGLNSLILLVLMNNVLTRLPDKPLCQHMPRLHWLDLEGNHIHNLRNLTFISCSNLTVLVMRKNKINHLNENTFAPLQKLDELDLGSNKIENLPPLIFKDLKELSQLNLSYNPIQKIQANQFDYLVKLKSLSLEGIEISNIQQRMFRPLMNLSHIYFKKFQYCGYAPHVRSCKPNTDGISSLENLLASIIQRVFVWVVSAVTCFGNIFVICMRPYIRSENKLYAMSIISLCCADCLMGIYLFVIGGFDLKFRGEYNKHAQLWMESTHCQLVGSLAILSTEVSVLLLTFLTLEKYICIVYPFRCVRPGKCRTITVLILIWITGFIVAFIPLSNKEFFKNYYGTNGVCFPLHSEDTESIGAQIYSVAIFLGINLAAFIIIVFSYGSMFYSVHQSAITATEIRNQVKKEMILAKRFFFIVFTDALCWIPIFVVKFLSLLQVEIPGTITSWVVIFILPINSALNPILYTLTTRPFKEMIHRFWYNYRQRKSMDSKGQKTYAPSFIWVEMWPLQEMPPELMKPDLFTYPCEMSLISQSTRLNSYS
hERG WT inh = KCNH2 (human, wildtype) channel inhibition | Q12809 | U2OS, BacMam KCNH2, thallium flux FluxOr; active compounds read low | activity change, % at 1.84 µM | hit rate 0.37% among 340,000 | AID 720551;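 active means maximum activity change below -70%; inconclusive means maximum activity change between -70% and -50%; inactive means maximum activity change above -50%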
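U2OS cells transduced with wild-type KCNH2 virus are loaded with FluxOr dye for 45 min, and thallium flux is measured in kinetic reads before and after stimulation buffer. Rate constants are normalized to DMSO controls.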
KCNH2 3.1 inh = blocks the human KCNH2 3.1 channel isoform. U2OS KCNH2 3.1, thallium flux FluxOr; active compounds read low. activity change, % (tested at about 1.8 µM). hit rate 0.95% among 340,000;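 active means maximum activity change below -70%; inconclusive means maximum activity change from -70% to -50%; inactive means maximum activity change above -50%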;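 further: thallium influx rate constant from kinetic fluorescence after stimulation buffer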
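Thallium flux via FluxOr fluorescence (Red40 quencher, 45 min loading) in U2OS cells virally expressing the KCNH2 3.1 isoform (1.77 x 10^8 /mL virus, overnight at 37 C). Rate constants from 2-min kinetic reads post-stimulation, normalised to positive and negative controls.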
pAkt inh = Akt phosphorylation inhibition; Neuro2A IGF-stimulated pAkt S473 HTRF, 20 min; active compounds read low; activity change, % for hits at 50 µM; hit rate 0.32% among 360,000; AID 651550; in the data active means activity change below about -80%; inconclusive means mostly about -51% to -80%
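Neuro2A cells (4,500/well, DMEM with 0.5% FBS) were treated with compound at a single 50 µM final concentration, stimulated with 6 nM IGF for 20 min at 37 °C, and lysed. Phospho-Akt Ser473 was read by HTRF as 665/615 ratio ×10^4.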
RXFP1 ag = agonists of human relaxin receptor RXFP1 | Q9HBX9 | HEK293T-RXFP1 cAMP TR-FRET, 30 min; response scale: percent of porcine relaxin response, buffer zero | Potency, µM (series often up to 57.5 µM), without a hit: top-dose activation, hits mostly activators | hit rate 0.3% among 370,000; active means well fitted activation curve with a large enough effect; inconclusive means small, poorly fitted or top-dose-only effect; further: potency means the concentration at half of the fitted maximal effect; nearly all actives have a fitted effect of over 60% in size
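HEK293 cells stably expressing RXFP1, treated 30 min at 37C with compounds plus PDE4 inhibitor Ro 20174; cAMP measured by HTRF TR-FRET. Normalized to buffer and 29 nM porcine relaxin; EC50 by Hill fit.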
* marks the source's active call; other numbers are inactive results; i = inactive; u = inconclusive; x = not tested or not shown. On the % scale 0 is the no-effect control and ±100 the full control effect.

SMILES	RXFP1 antag	hERG WT inh	KCNH2 3.1 inh	pAkt inh	RXFP1 ag
O=c1cc(-c2ccccc2)[nH]n1-c1nc2ccccc2[nH]1	-76*	6	14	i	-2%
O=[N+]([O-])c1ccc(N2CCN(c3ccc([N+](=O)[O-])cc3CO)CC2)c(CO)c1	-4	u	-89*	i	1%
O=C(c1ccc(Cl)c(S(=O)(=O)N2CCc3ccccc32)c1)N1CCN(c2ccccc2O)CC1	-15	-1	1	i	x
CCCCOC(=O)c1cccc(NC(=O)CC)c1	-12	-9	18	-112%*	2%
COCCNC(=O)c1ccccc1NC(=O)c1ccccc1N(C)S(=O)(=O)c1ccc(C)cc1	-7	-2	2	i	0%
O=C1NC[C@H](Cc2ccccc2)N(CC2CCN(CCc3ccc(-c4ccccc4)cc3)CC2)C1=O	x	-43	-93*	i	x
COc1ccc(-c2nc3ccccc3n2Cc2ccc(C)cc2)cc1	-22	-122*	x	i	0%
CSc1cccc(CN2CCCC(CNC(=O)c3ccc(F)cc3)C2)c1 (stereo not drawn)	1	19	-21	i	-2%
CC(NC(=O)CN(c1cccc(C(F)(F)F)c1)S(=O)(=O)c1ccc(Cl)c([N+](=O)[O-])c1)c1ccccc1 (stereo not drawn)	-82*	13	-7	i	-1%
O=C(Nc1ccc([N+](=O)[O-])cc1)C(c1ccccc1)c1ccccc1	-14	7	-79*	i	x
COc1ccc(C)cc1NC(=O)C1CC(=O)N(CCc2ccc(F)cc2)C1 (stereo not drawn)	-15	10	0	i	x
Cn1c(=O)oc2cc(S(=O)(=O)NCCC(=O)N3CCc4ccccc4C3)ccc21	12	6	41	i	3%
COc1ccc(NC(=S)NC2CCCC2)c(OC)c1	-14	-2	-11	i	-1%
COc1ccc(/C=N/NC(=O)c2ccncc2)cc1CN1CCN(c2ccc(F)cc2)CC1	-20	18	-90*	i	-1%
Cc1ccc(-n2nc3c(=O)n(CC(=O)NCCC4=CCCCC4)nc(C)c3c2C)cc1	-102*	5	-5	x	8%
N#Cc1ccccc1OCCCN1CCC(Cc2ccccc2)CC1	1	-90*	-96*	i	4%
CCn1c(-c2ccccc2Cl)nn(CC(=O)Nc2ccc(OC)cc2)c1=S	-13	7	-2	-106%*	1%
COc1ccc(NC(=O)c2ccc3ccccc3n2)cc1S(=O)(=O)Nc1ccccc1Cl	x	-12	-14	i	-1%
Cc1cc(NC(=O)CSc2nnc(-c3ccc4c(c3)OCCO4)o2)no1	-4	-5	-15	-81%*	6%
Cc1ccc2nc(N(CCCN(C)C)C(=O)CN3C(=O)c4ccccc4C3=O)sc2c1	-32	34	-87*	i	4%
COc1ccc(CC2(CO)CCN(Cc3ccc4c(c3)CCO4)CC2)cc1	-36	-154*	-181*	i	-4%
CCn1cc(S(=O)(=O)c2ccccc2)c(=O)c2cc(F)c(F)cc21	-9	x	x	x	3%
COc1ccccc1N1CCN(CCCC(=O)c2ccc(F)cc2)CC1	x	45	-70*	i	1%
O=C(Cn1cc(S(=O)(=O)Cc2cccc(Cl)c2)c2ccccc21)Nc1ccccc1Cl	-7	x	x	x	0%
O=C(C=Cc1ccccc1)NCCNC(=O)C=Cc1ccccc1	-8	5	x	i	x
SMILES	RXFP1 antag	hERG WT inh	KCNH2 3.1 inh	pAkt inh	RXFP1 ag
COc1ccc(OC(=O)N(C)C[C@@H]2OCc3cn(nn3)CCCC(=O)N([C@H](C)CO)C[C@H]2C)cc1	x	x	x	i	x
CCOC(=O)Cc1csc(N/C(=N/S(=O)(=O)c2cc(Br)ccc2OCC)c2ccccc2)n1	5	-261*	-170*	i	-1%
COc1cccc(NC(=O)C(C)N2C(=O)c3ccccc3S2(=O)=O)c1 (stereo not drawn)	-13	-10	-6	i	1%
OCC1(CCc2ccccc2)CCN(Cc2c(F)ccc(F)c2F)CC1	-10	x	-2	i	3%
O=C(O)c1[nH]c2ccc([N+](=O)[O-])cc2c1-c1ccccc1	13	0	-194*	i	-4%
O=C(Nc1cnn(Cc2ccc(F)cc2)c1)c1cc2nc(-c3ccco3)cc(C(F)(F)F)n2n1	4	-8	0	i	2%
OCCC1CN(CC(c2ccccc2)c2ccccc2)CCN1C1CCCC1 (stereo not drawn)	-34	2	-75*	i	0%
CCCCCCCCn1c2c(c(=N)c3ccccc31)CCC2	-18	-12	-26	i	-1%
O=C(NCc1cn2ccccc2n1)C1CCC(=O)N(Cc2ccccc2F)C1 (stereo not drawn)	13	18	-5	i	0%
CN(C)S(=O)(=O)Oc1ccc(C(=O)Nc2ccc([N+](=O)[O-])cc2)cc1	5	-9	21	i	4%
CCC(C)[C@H]1CNCCN1CCc1cccc2ccccc12 (stereo partly drawn)	x	-2	-5	i	-1%
CCC[N+](CC#Cc1ccccc1)(CCC)CC(=O)OCC	-6	23	-71*	i	1%
COc1cc(OC)c(NC(=O)CCNS(=O)(=O)c2cc(Br)cnc2N)cc1Cl	-10	1	4	i	2%
CCn1ncc(C(=O)Nc2ccccc2C)c1C	-3	19	-95*	i	6%
CCCCCC(=O)Nc1ccc(N2CCN(CC)CC2)c(Cl)c1	-4	23	-102*	i	0%
Cc1ccc(-c2cc(C(=O)NCCc3ccc(S(N)(=O)=O)cc3)c3ccccc3n2)cc1	3	2	-6	i	2%
Cc1cc(C)n(-c2ccc(OCC(=O)O)nn2)n1	3	-6	-10	i	1%
Fc1cccc(Cc2noc(CN3CCCN(C4Cc5ccccc5C4)CC3)n2)c1	-11	-136*	-91*	i	1%
Cc1cc(C(C#N)c2ccc(Cl)cc2)c(Cl)cc1NC(=O)c1cc(I)cc(I)c1O (stereo not drawn)	-112*	2	-8	i	0%
CC(=O)c1ccc(N2CCN(c3ccnc4cc(Cl)ccc34)CC2)cc1	-10	-29	-91*	i	u
O=C(Nc1ccc(N2CCCC2)cc1)c1ccccc1F	-12	-23	1	-85%*	-1%

Source: PubChem BioAssay (National Center for Advancing Translational Sciences (NCATS))
